We go through 5 compounds from PubChem BioAssay AID651548 (Broad Institute, 2012).

Hit rate of the full screen: of about 57,000 compounds, about 200 (0.35%) were called active. This excerpt belongs to a sample that is enriched for actives. Unmarked numbers belong to inactive results.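 How the source made its calls: active means mean inhibition of replicates at least 50% and every single replicate also reaching 50%; inconclusive means mean inhibition at least 50% but some replicate falls below 50%; inactive means mean inhibition under 50%.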

The term inhibition denotes the drop in the measured response relative to a control, in per cent.

For this assay, the target named is Histone-lysine N-methyltransferase EZH2 (Homo sapiens) (UniProt Q15910). The assay can be described thus: EZH2/PRC2 methyltransferase inhibitors, primary screen, biochemical, DELFIA time-resolved fluorescence, single point (AID 651548).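 Further: dimethyl H3K27 on biotinylated H3 21-44 peptide detected by antibody; plate controls were median neutral control wells for no effect and median positive control wells for full effect.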 The conditions noted are these: PRC2 H3K27 methylation, DELFIA TRF, 1 h; at 12.5 µM; stronger effect = higher value.
Histone-lysine N-methyltransferase EZH2 (Homo sapiens), sequence (Q15910 whole entry, looked up): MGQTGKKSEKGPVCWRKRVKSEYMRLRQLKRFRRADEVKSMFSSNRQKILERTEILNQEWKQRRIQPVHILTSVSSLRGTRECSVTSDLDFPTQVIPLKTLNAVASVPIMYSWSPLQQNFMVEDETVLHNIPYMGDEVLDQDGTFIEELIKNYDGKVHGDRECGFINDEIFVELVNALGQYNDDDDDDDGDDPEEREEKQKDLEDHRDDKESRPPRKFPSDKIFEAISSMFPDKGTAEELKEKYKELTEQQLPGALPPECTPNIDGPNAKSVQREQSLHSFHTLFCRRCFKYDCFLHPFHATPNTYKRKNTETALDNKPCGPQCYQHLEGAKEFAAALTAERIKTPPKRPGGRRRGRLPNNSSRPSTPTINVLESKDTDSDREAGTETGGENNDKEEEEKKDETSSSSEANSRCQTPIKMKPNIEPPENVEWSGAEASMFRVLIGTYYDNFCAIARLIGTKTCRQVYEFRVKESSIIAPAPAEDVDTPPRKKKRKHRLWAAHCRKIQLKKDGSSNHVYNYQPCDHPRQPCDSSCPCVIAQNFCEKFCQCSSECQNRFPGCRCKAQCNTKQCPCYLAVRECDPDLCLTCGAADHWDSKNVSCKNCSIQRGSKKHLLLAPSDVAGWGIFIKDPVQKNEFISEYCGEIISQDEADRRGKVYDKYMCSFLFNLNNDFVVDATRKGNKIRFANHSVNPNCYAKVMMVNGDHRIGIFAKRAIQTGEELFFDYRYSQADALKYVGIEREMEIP
For the compound `C[C@@H]1O[C@@H](O[C@@H]2C=C3CC[C@@H]4C(C[C@@H](O)[C@]5(C)[C@@H](c6ccc(=O)oc6)CC[C@]45O)[C@@]3(C)CC2)[C@H](O)[C@H](O)[C@H]1O[C@@H]1O[C@H](CO)[C@@H](O)[C@H](O)[C@H]1O` (stereo not given in full), the inhibition was 75.9% (active).
To `CC(C)(Cc1c[nH]c2ccc(Cl)cc12)NCCOc1ccccc1OCC1CC1` belongs 3.93%; to `CCCCCCCCCCCCCC(=O)O[C@@H]1[C@@H](C)[C@@]2(O)[C@@H](C=C(CO)C[C@]3(O)C(=O)C(C)=C[C@@H]23)[C@@H]2C(C)(C)[C@]12OC(C)=O`, -10.7%; to `c1ccc2c(c1)[I+]c1ccccc1-2`, -3.64%.
To `c1ccc(CCCCN2CCC(c3ccccc3)CC2)cc1` belongs 11.8%.
